VLA-4 inh: inhibition in a human VLA-4 binding assay. VLA-4 expressing cells, ligand binding flow cytometry. P13612. hit rate 0.2% among 330,000. inhibition, % (about 7 µM as worked out from the volumes in the protocol); in the data active means inhibition above about 50%
GRK2 inh: human GRK2 inhibition via aptamer displacement. P25098. bead flow cytometry, FAM-aptamer displacement from GRK2. inhibition of aptamer binding, % at 10 µM. hit rate 0.59% among 330,000. AID 488847;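 active means inhibition of aptamer binding above 40%, roughly 3 SD of noise, on plates passing a quality check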;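 further: median bead fluorescence of bound FAM aptamer so fluorescent compounds give negative values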
Target sequence (P25098 whole entry, looked up): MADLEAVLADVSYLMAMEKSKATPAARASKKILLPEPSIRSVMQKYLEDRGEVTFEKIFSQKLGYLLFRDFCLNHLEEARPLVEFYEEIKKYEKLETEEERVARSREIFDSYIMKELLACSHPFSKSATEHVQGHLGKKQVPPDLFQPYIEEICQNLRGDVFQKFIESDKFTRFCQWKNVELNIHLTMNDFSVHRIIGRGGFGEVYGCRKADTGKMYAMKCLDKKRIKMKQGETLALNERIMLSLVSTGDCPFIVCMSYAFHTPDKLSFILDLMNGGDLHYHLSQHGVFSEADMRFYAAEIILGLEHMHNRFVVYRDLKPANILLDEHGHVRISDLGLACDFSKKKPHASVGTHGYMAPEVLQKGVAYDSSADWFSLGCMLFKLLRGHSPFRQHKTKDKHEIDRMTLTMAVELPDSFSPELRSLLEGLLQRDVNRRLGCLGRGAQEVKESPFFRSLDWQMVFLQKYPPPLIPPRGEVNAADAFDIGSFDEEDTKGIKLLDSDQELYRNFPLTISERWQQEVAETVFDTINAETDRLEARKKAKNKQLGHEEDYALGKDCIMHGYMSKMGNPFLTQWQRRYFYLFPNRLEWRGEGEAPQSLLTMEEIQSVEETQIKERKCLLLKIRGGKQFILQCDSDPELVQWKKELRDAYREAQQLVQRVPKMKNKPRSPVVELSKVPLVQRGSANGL
DSG3 Ab inh: blocks pemphigus antibody binding to human desmoglein-3; P32926; DSG3-coupled beads, scFv-anti-DSG3-GFP binding, flow cytometry; hits give low values; binding (percent of control), % at 10 µM; hit rate 0.48% among 310,000; AID 588358;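 active means binding more than 3 SD below its plate's average and above zero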;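 further: hits lower antibody fragment binding to DSG3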
GASC-1 inh: inhibitors of human GASC-1 (JMJD2C) demethylase. Q9H3R0. GST-JMJD2C(1-420) H3K9me3 demethylation, DELFIA europium. inhibition, % at 2.35 µM. hit rate 0.069% among 330,000;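 active means more than half of a compound's replicate wells show inhibition beyond 50%, single wells judged on their own value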;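 further: signal counts dimethyl H3K9 product captured on neutravidin plate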
PREPL inh: human PREPL enzyme inhibition; recombinant PREPL, fluorescence polarization activity-based probe; hit rate 0.68% among 320,000; inhibition, % at 5.96 µM; AID 2751; in the data active means inhibition above about 43%
GRK2 inh confirm: confirmation of human GRK2 inhibitors displacing RNA aptamer; shares compounds with GRK2 inh; AID 504451; aptamer displacement, % at 10 µM; hit rate 4% among 2,000; bead-bound GRK2, FAM-aptamer displacement, flow cytometry;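 active means aptamer displacement above 40%, near three times the noise of non-fluorescent compounds, on plates passing quality checks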;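 further: negative values mostly reflect intrinsic compound fluorescence rather than true enhancement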
Aptamer quench SP: aptamer fluorescence quenching in GRK2 counter-screen; shares compounds with GRK2 inh; Carboxyfluorescein RNA aptamer on beads, flow cytometry quenching; hits give low values; fluorescence response (% of DMSO), % at 10 µM; 2,000 tested, under 10 active; AID 504580;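 active means compounds that quench the bead-bound fluorescent RNA probe, cutting fluorescence to under half of the solvent control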;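 further: counterscreen run without GRK2 so only probe quenching by compound is measured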
GRK2 confirm 2: confirmation of human GRK2 inhibitors binding RNA aptamer site. shares compounds with GRK2 inh. bead-bound GRK2, FAM-aptamer displacement, flow cytometry. inhibition of aptamer binding, % at 10 µM. 360 tested, under 10 active;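 active means inhibition of aptamer binding above 40%, about triple the noise seen with nonglowing compounds, on plates passing quality control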;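 further: negative values mostly come from compounds that fluoresce themselves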
FAM quench CP2: quenches fluorescent RNA aptamer, GRK2 hit artifact | shares compounds with GRK2 inh | carboxyfluorescein RNA aptamer beads, flow cytometry quenching; hits give low values | fluorescence response vs DMSO, % at 10 µM | 360 tested, under 10 active;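 active means response vs DMSO under 50%, meaning signal dropped by over half, treated as fluorescence quencher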;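 further: labelled aptamer on streptavidin beads without GRK2 as a quench counter-screen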
Each line names hits and unclear results; the compound was inactive in the other large screens (follow-up assays come after a bar, where shown). The list is not random: actives were taken first. Their share in the collection is about 1.6%.

COc1ccc(OC)c(CNC(=O)c2ccc(C)c(NC(=O)C3=C(C)OCCS3)c2)c1	none | GRK2 inh confirm inactive | Aptamer quench SP inactive
Cc1ccccc1-c1nc(CN2CCCC(C(=O)NCc3cccnc3)C2)c(C)o1 (stereo not drawn)	none | GRK2 inh confirm inactive | Aptamer quench SP inactive
CCN(CC(=O)Nc1c(F)cccc1F)C(=O)c1cccnc1Sc1ccccc1	none
Cc1c(NC(=O)NC(C)N2C(=O)C3C4C=CC(C4)C3C2=O)c(=O)n(-c2ccccc2)n1C (stereo not drawn)	GRK2 inh 81 | GRK2 inh confirm inactive | Aptamer quench SP inactive
O=C(Oc1ccc(Cl)c2cccnc12)N1CCCCC1	none
COCCN1C(=O)/C(=C/c2ccc(N3CCCC3)cc2)SC1=S	GRK2 inh 57 | GRK2 inh confirm inactive | Aptamer quench SP inactive
CC(Sc1nnnn1C)C(=O)Nc1cc(S(=O)(=O)N2CCCCC2)ccc1Cl (stereo not drawn)	none
CCC(=O)Nc1cccc(-c2cc3ccccc3oc2=O)c1	GRK2 inh 96 | GRK2 inh confirm inactive | Aptamer quench SP inactive
CC(Oc1ccc2cc(-c3ccccc3)c(=O)oc2c1)C(=O)NCC1CCC(C(=O)O)CC1 (stereo not drawn)	none
CC(=O)c1cccc(NC(=O)c2cc(-c3ccc(F)cc3)on2)c1	none | GRK2 inh confirm inactive | Aptamer quench SP inactive
CCOc1cc(N2CCOCC2)c(OCC)cc1NC(=O)c1cc(S(=O)(=O)N2CCOCC2)ccc1Cl	none (no result: VLA-4 inh, GRK2 inh, GASC-1 inh, PREPL inh) | GRK2 inh confirm inactive | Aptamer quench SP inactive
COc1ccc(Cl)cc1NC(=S)NC(=O)c1ccco1	GRK2 inh 44 | GRK2 confirm 2 inactive | FAM quench CP2 inactive
CC(=O)N(CCc1ccccc1C)Cc1cc2ccc(C)cc2[nH]c1=O	GRK2 inh 61 | GRK2 inh confirm inactive | Aptamer quench SP inactive
CCOc1ccc(-n2cc(-c3ccc(OC)c(OC)c3)[nH]c2=S)cc1	none
O=C(NN1CCOCC1)c1ccc(Br)s1	GRK2 inh 69 | GRK2 inh confirm inactive | Aptamer quench SP inactive
Cc1sc(NC(=O)CSc2nnnn2C(C)C)c(C#N)c1C	none
Cc1nn(Cc2ccccc2Cl)c2sc(C(=O)Nc3ccccc3N3CCOCC3)cc12	none
Cc1ccc(NC(=O)c2sc(N)nc2-c2ccccc2)cc1C	none
CCOc1ccc(NS(=O)(=O)c2cc3c4c(c2)C(C)C(=O)N4CCC3)cc1 (stereo not drawn)	none (no result: DSG3 Ab inh)
Cn1c(CCC(N)=O)nnc1SCC(=O)Nc1ccccc1C(=O)NC1CC1	GRK2 inh 75 (no result: DSG3 Ab inh) | GRK2 inh confirm inactive | Aptamer quench SP inactive
Cc1ccc2cc(CN(C(=O)c3ccco3)c3ccccc3C)c(=O)[nH]c2c1	GRK2 inh 76 | GRK2 inh confirm inactive | Aptamer quench SP inactive
Oc1c(Br)cc(Br)cc1C=NCc1ccc(F)cc1	GRK2 inh 41.0 | GRK2 inh confirm inactive | Aptamer quench SP inactive
COc1ccc(NC(=O)c2ccccc2[N+](=O)[O-])cc1	GRK2 inh 51 | GRK2 confirm 2 inactive | FAM quench CP2 inactive
CCOC(=O)c1c(NC(=O)CSc2nc3ccccc3o2)sc(C(C)=O)c1C	GRK2 inh 51 | GRK2 inh confirm inactive | Aptamer quench SP inactive
COc1ccc(CC(=O)Nc2ccc(-c3nc4cc(C)ccc4o3)c(O)c2)cc1OC	GRK2 inh 71.0 (no result: DSG3 Ab inh) | GRK2 inh confirm inactive | Aptamer quench SP inactive
COCCNC(=O)c1ccc(C)c(NC(=O)C2=C(C)OCCS2)c1	none
COc1ccc(S(=O)(=O)N2CCCCCC2)cc1C(=O)OCC(=O)NC(C)(C)C	none
O=C(O)c1ccc(-n2cccc2/C=N\NC(=O)c2cc3cc(Br)ccc3o2)cc1	GRK2 inh 58 | GRK2 inh confirm inactive | Aptamer quench SP inactive
NC(CO)C(O)c1ccc([N+](=O)[O-])cc1 (stereo not drawn)	GRK2 inh 98 | GRK2 inh confirm inactive | Aptamer quench SP inactive
COC(=O)C1(Cc2ccc3c(c2)CCC3)Cc2ccc3c(c2C1=O)CCC3 (stereo not drawn)	none (no result: VLA-4 inh, GRK2 inh, GASC-1 inh, PREPL inh)
COc1ccccc1N1CC(C(=O)OC(C)C(=O)Nc2ccc(F)cc2)CC1=O (stereo not drawn)	none (no result: VLA-4 inh, GRK2 inh, GASC-1 inh, PREPL inh)
CCN(CC)CCCN(C(=O)c1ccco1)c1nc(-c2ccc(Cl)cc2)cs1	GRK2 inh 66 | GRK2 inh confirm inactive | Aptamer quench SP inactive
O=C(O)C1C2CC3C(OC(=O)C31)C2Cl (stereo not drawn)	none
COc1ccc(C2/C(=C(\O)c3cccc(OC)c3)C(=O)C(=O)N2c2ccccn2)cc1 (stereo not drawn)	none
CC[C@@H]1C=C(C(=O)O)[C@H](c2ccc3c(c2)OCO3)N1S(=O)(=O)c1ccc(C)cc1	none (no result: GASC-1 inh)
CN(C)CCN=Cc1c(O)n(-c2ccc(S(=O)(=O)N3CCOCC3)cc2)c(=O)c2ccccc12	none (no result: VLA-4 inh, GRK2 inh, GASC-1 inh, PREPL inh)
Cc1c(NCc2cc(Cl)ccc2O)c(=O)n(-c2ccccc2)n1C	none
O=C(NCC1CCCO1)C1CCCN1C(=O)Nc1ccc(Cl)c(Cl)c1 (stereo not drawn)	GRK2 inh 53 | GRK2 inh confirm inactive | Aptamer quench SP inactive
CC(=O)Nc1ccc(NC(=O)CSc2ccc3nnc(-c4cccnc4)n3n2)cc1	none
Cc1c(C)c2ccc(OC(C)C(=O)NCCCN3CCOCC3)c(C)c2oc1=O (stereo not drawn)	none | GRK2 inh confirm inactive | Aptamer quench SP inactive
CC12CN(C(=O)c3ccccc3Br)CC(C)(CN(C(=O)c3ccccc3Br)C1)C2=O	none (no result: DSG3 Ab inh)
Cc1ccc(OCCSc2cc(C)nc(N)n2)cc1	GRK2 inh 84.0 | GRK2 inh confirm inactive | Aptamer quench SP inactive
Nc1ccc(O)c2c1C(=O)c1ccccc1C2=O	GRK2 inh 41.0, GASC-1 inh inconclusive, PREPL inh 51.1 | GRK2 inh confirm inactive | Aptamer quench SP inactive
CC(CCc1ccccc1)NCc1cccc2ccccc12 (stereo not drawn)	none
O=C(NCc1ccccc1)c1cccc(NC(=O)C2CCC2)c1	none (no result: VLA-4 inh, GRK2 inh, GASC-1 inh, PREPL inh) | GRK2 inh confirm inactive | Aptamer quench SP inactive
COc1cccc(-c2c(NC(C)=O)n(C)c3ccccc3c2=O)c1	GRK2 inh 46.0 | GRK2 inh confirm inactive | Aptamer quench SP inactive
COc1ccc2c(c1)c1c(n2C)[C@@H]2CC=C(CO)[C@@H](C1)N2C	none
O=C(NNc1ccccc1C(F)(F)F)c1sccc1Br	GRK2 inh 99 (no result: DSG3 Ab inh) | GRK2 inh confirm inactive | Aptamer quench SP inactive
